Sampled rows, rich in hits. Any-hit rate of the full collection: about 19%.
DT40 TDP1 CPT: qHTS for Inhibitors of human tyrosyl-DNA phosphodiesterase 1 (TDP1): qHTS in cells in presence of CPT; chicken DT40 Tdp1-/-;hTDP1 cells + 20 nM CPT, ATP luminescence, 48 h; Potency, µM (series often up to 46.2 µM), for the others: top-dose activity change, negative = growth inhibition, hits mostly inhibitors; 12% of 420,000 active; further: potency means the concentration at half of the fitted maximal effect; nearly all actives have a fitted effect of over 55% in size
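Chicken DT40 Tdp1-/- cells stably complemented with human TDP1 were seeded at 400 cells/well in medium containing 20 nM camptothecin, exposed to pin-transferred compounds, and grown at 37 °C for at least 48 hr. Viability was read as ATP luminescence.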
TDP1 cell noCPT: qHTS for Inhibitors of human tyrosyl-DNA phosphodiesterase 1 (TDP1): qHTS in cells in absence of CPT. DT40 Tdp1-/- hTDP1 cells, no CPT, ATP luminescence, 48 h. Potency, µM (doses to about 46.2 µM), for the others: at the highest dose activity change, negative = growth inhibition, most hits filed as inhibitors. 15% of 420,000 active. AID 686978, 2013; further: potency means the concentration at half of the fitted maximal effect; nearly all actives have a fitted effect of over 55% in size
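Chicken DT40 Tdp1-/- cells stably complemented with human TDP1 were seeded at 400 cells/well with DMSO in place of 20 nM camptothecin. After compound pinning, cells grew at least 48 hr at 37 °C; viability read by CellTiter-Glo luminescence.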
IL1B secr inh: qHTS for Inhibitors of Inflammasome Signaling: IL-1-beta AlphaLISA Primary Screen; AID 743279, 2014; THP-1 LPS/ATP IL-1B secretion, AlphaLISA, 16 h; hits give low values; 4.7% of 360,000 active; activity change, % at 57.5 µM; in the data active means activity change below about -50%; inconclusive means mostly about -30% to -49%
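THP-1 cells pretreated 1 hr with compounds (up to 57.5 uM final), then stimulated with LPS (250 ng/mL final) plus ATP (1.25 mM final); secreted IL-1B measured by AlphaLISA after 16 hr, decreased signal indicating inhibition.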
HT1080-NT tox: qHTS for induction of synthetic lethality in tumor cells producing 2HG: qHTS for the HT-1080-NT fibrosarcoma cell line; HT-1080-NT fibrosarcoma viability, CellTiter-Glo ATP luminescence, 48 h; Potency, µM (doses to about 46.1 µM), without a hit: at the highest dose activity, negative = less viability, hits mostly cytotoxic; 1.6% of 360,000 active;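 further: NT is the 2HG producing partner of a matched IDH1 knockdown line; potency means the concentration at half of the fitted maximal effect; 0% = DMSO-treated cells and -100% = media-only wells without cells; nearly all actives have a fitted effect of over 55% in size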
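HT-1080-NT fibrosarcoma cells (2HG-overproducing), 750 cells/well in RPMI with 5% FBS, dosed after 2 h and incubated 48 h at 37C. CellTiter-Glo luminescence normalized to DMSO and no-cell wells; concentration-response curves fitted and classed.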
HT1080 IDH1KD tx: qHTS for induction of synthetic lethality in tumor cells producing 2HG: qHTS for the HT-1080-IDH1KD cell line; HT-1080 IDH1 knockdown viability, ATP luminescence, 48 h; Potency, µM (top dose mostly 46.1 µM), for the others: at the highest dose activity, negative = toxicity, usual class: cytotoxic; 2% of 360,000 active;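 further: potency means the concentration at half of the fitted maximal effect; 0% = DMSO wells and -100% = cell-free medium wells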
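CellTiter-Glo luminescence after 48 h compound exposure at 37 degrees C of IDH1-knockdown HT-1080 cells in 5% FBS RPMI. %Activity scaled between DMSO wells and cell-free media wells, with curves fitted and assigned curve classes.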
* hit, by the source's call; u = inconclusive; x = no result shown; [ ] = dose if it differs, or a comment. Unless noted, the call rests on the fitted dose curve; in most records, active means well fitted curve in the direction sought with a large enough effect; inconclusive means small, poorly fitted or top-dose-only effect, or another doubt; inactive means no such curve, though single readings can be large; an effect the other way counts as inactive or inconclusive. Unless noted, on the % scale 0 is the no-effect control and ±100 the full control effect.

SMILES	DT40 TDP1 CPT	TDP1 cell noCPT	IL1B secr inh	HT1080-NT tox	HT1080 IDH1KD tx
CC(C)(C)C(=O)N1CCN(c2ccc(NC(=O)c3ccc([N+](=O)[O-])o3)cc2)CC1	2.6µM*	6.5µM*	-96*	4.1µM*	5.2µM*
Cc1ccc(-c2cc(C(=O)NCc3ccccn3)c3ccccc3n2)cc1C	u	7.3µM*	-14	u	u
CCOc1ccc(NC(=O)CCS(=O)(=O)c2ccc(Br)s2)cc1	18µM*	15µM*	x	x	x
CSc1nc(N)nc(SCC(=O)CC(=O)OC(C)C)c1C#N	-5%	-7%	-7	4%	12%
COC(=O)C[C@@H]1C=C[C@H](NC(=O)c2ccccc2)[C@@H](CO)O1	4%	5%	16	u	23%
CC(C)c1ccc(NC2CCCN(C(=O)C3=NN(C)C(=O)CC3)C2)cc1 (configuration not stated)	-6%	1%	38	-2%	3%
CCS(=O)(=O)n1nc(-c2ccc(C)cc2)nc1N	-11%	-18%	u	21%	19%
CCOc1ccc(CCNC(=O)c2cc3sccc3n2CC)cc1OCC	5.2µM*	5.8µM*	-24	-9%	-1%
Cc1ccc2nccnc2c1	3.5µM*	3.2µM*	x	x	x
CN(C)C(CNC(=O)c1ccc2c(=O)n(-c3ccccc3F)c(=S)[nH]c2c1)Cc1ccccc1 (configuration not stated)	26µM*	18µM*	-16	0%	-25%
Cc1ncc(CO)c(/C=N/NC(=O)c2ccccc2Br)c1O	u	u	144	-17%	u
Cc1ccc(NC(=O)c2cc(-c3ccccc3)nn2-c2ccccc2)cc1	u	21µM*	u	2%	0%
COc1ccccc1N(CC(O)COc1ccc(C)cc1)S(=O)(=O)c1ccccc1 (configuration not stated)	-5%	u	-93*	4%	-2%
N#CC1=C(N)NC(SCc2ccccc2)=C(C#N)C12CCCC2	u	18µM*	2	0%	1%
O=c1c2ccccc2nc(COc2ccccc2)n1/N=C/c1cc([N+](=O)[O-])ccc1O	6.5µM*	13µM*	46	-25%	-28%
CCOC(=O)c1ccc(NC(=O)c2cc(C)nc3ccccc23)cc1	18%	4%	-5	11%	20%
CC1(Cc2ccc3ccccc3n2)C(=O)Nc2ccc(OC(F)(F)F)cc21 (configuration not stated)	u	u	-4	-19%	-18%
CCn1c(=O)[nH]c2cc(C(=O)N3CCN(c4ccccc4)CC3)ccc2c1=O	u	u	9	4%	-14%
CN(C)c1ccc(/C=C/c2ccc3c4ccccc4ccc3[n+]2-c2ccccc2)cc1	0.21µM*	0.16µM*	-111*	12µM*	5.8µM*
c1ccc(COc2ccc(OCCCN3CCCCC3)cc2)cc1	u	u	-21	-27%	-26%
CCN(CC)c1ccc(/C=N/NC(=O)Nc2ccccc2)cc1	u	u	-28	u	u
CC(=O)NC1CC2CCCC(C1)N2C(=O)Nc1c(C)cccc1C (configuration not stated)	17%	-1%	-15	-1%	5%
CC1(C)CO[C@@H](CC(=O)O)CN1	13%	2%	x	x	x
CC(C)(C)CC(C)(C)NC(=O)/C=C/C(=O)O	7%	1%	-2	1%	5%
Cc1ccc2c(c1)sc1nc(-c3cc4ccccc4oc3=O)cn12	-16%	1%	x	x	x
SMILES	DT40 TDP1 CPT	TDP1 cell noCPT	IL1B secr inh	HT1080-NT tox	HT1080 IDH1KD tx
O=C1COc2ccc(-c3cc(-c4ccc(F)cc4)c4c(n3)-c3ccccc3OC4)cc2N1	6.5µM*	5.8µM*	x	x	x
Cc1c(C(=O)N2CCN(C(C)C)CC2)sc2ncnc(NCc3ccco3)c12	18%[9.04 µM]	3%	x	x	x
COc1ccc(Nc2nccc(-c3cccc(N)c3)n2)cc1	u	u	-87*	u	u
CNC(=O)c1cc(NC(=O)CCn2nc(-c3ccc(C)cc3)c3ccccc3c2=O)ccc1OC	u	u	-50*	17%	-6%
COc1ccc(/C=C/C(=O)NCCSCc2ccco2)cc1OC	u	u	15	6%	-1%
CC(C)Oc1cc(F)ccc1-c1cc(C(=O)NCc2ccccn2)[nH]n1	u	u	-10	-1%	9%
Cn1c(-c2ccccc2)c(C#Cc2ccc(N)cc2)c2ccccc21	u	-21%	-4	-16%	-7%
CC(C)Oc1cccc(-c2cc(C(=O)NN3CCOCC3)c3ccccc3n2)c1	15µM*	10µM*	-3	-4%	1%
COc1ccc(CN(C(=O)CSc2nnc(-c3ccccc3C)o2)c2ccc(F)cc2)cc1	u	23µM*	-3	u	u
COc1cc2[nH]c(=O)n(CCCC(=O)N(C)Cc3ccccc3)c(=O)c2cc1OC	u	-25%	x	x	x
Cc1cc(/C=C(\C#N)C(=O)NCc2ccccc2)c(C)[nH]1	u	u	-19	-25%	-15%
Cc1[nH]c2ccccc2c1C(=O)CSc1nc2cc(S(=O)(=O)N3CCCCC3)ccc2o1	23µM*	21µM*	-17	-13%	-22%
CCn1c(C(=O)NCCc2ccc(OC)c(OC)c2)cc2sc(Cl)cc21	18µM*	12µM*	x	x	x
CCOc1cccc2cc(C(=O)NCc3ccc(OC)cc3)c(=N)oc12	26µM*	u	-3	0%	-5%
Cc1cccc(CN2CCN(C(=O)CN(C)C(C)C(=O)Nc3ccc(C(N)=O)cc3)CC2)c1 (configuration not stated)	-18%	-29%	-2	-1%	-1%
CN(Cc1cccc(Cl)c1Cl)C(=O)CCNC(=O)c1ccco1	-9%	-19%	-2	3%	1%
O=C(Oc1ccc(F)cc1C(=O)/C=C/c1cccs1)c1cccc([N+](=O)[O-])c1	0.16µM*	0.37µM*	u	-37%	u
Cc1ccc([C@H]2C[C@@H](O)[C@H](n3cc(C4CC4)nn3)CN2C(=O)c2cccs2)cc1	u	21µM*	-2	-5%	0%
COc1ccc(C(=O)c2ccc(OC)c(Br)c2)cc1Br	18µM*	21µM*	-8	-24%	-29%
Cc1noc(C)c1NC(=O)N(C)C[C@H]1Oc2ccc(NC(=O)Nc3ccc4c(c3)OCO4)cc2C(=O)N([C@H](C)CO)C[C@@H]1C	1%	2%	21	1%	9%
